Records with an inconclusive call do not appear. Entries that show only a call come without a potency. Active and inactive are the calls of the source. Calls come from the whole dose curve; as a rule, active = well fitted curve in the direction sought with a large enough effect in the repeat runs; inconclusive = weak or mixed curves; inactive = no such curve, though single readings can be large; an effect the other way counts as inactive or inconclusive.
Assay: qHTS RealTime-Glo MT Cell Viability Assay in HepG2 cells - 24 hour (AID 1224867)
Details: RealTime-Glo luminescence; series mostly up to 76.8 µM
Summary of the method: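 Viability was tracked continuously by NanoLuc luminescence from prosubstrate reduced by living HepG2 cells, at successive time points over 40 h of compound exposure. Cells with reagent were preincubated 5 h at 37 °C before compound addition.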
Note: nearly all actives have a fitted effect of over 50% in size.

Row | Compound | Potency
1 | N#CCCC#N | inactive
2 | Nc1ccccc1Cl | inactive
3 | CNC(=O)O/N=C(\C)SC | inactive
4 | CC1CN1P(=O)(N1CC1C)N1CC1C (stereo unspecified) | inactive
5 | BrCCCCCCBr | inactive
6 | O=C1CN=C(c2ccccc2)c2cc([N+](=O)[O-])ccc2N1 | inactive
7 | O=C(NCO)NCO | inactive
8 | O=c1oc2ccccc2c(O)c1C1CCCc2ccccc21 (stereo unspecified) | inactive
9 | OCCBr | inactive
10 | CCCCP(CCCC)CCCC | inactive
11 | CCNc1nc(NC(C)C)nc(OC)n1 | inactive
12 | CNC(=O)Oc1ccc(N(C)C)c(C)c1 | inactive
13 | CC1(C)C(=O)NC(=O)NC1=O | inactive
14 | Clc1ccccc1N1CCNCC1 | inactive
15 | ClCC(Cl)(Cl)Cl | inactive
16 | c1ccc(N2CCNCC2)cc1 | inactive
17 | NC(=S)C(N)=S | inactive
18 | C=CC1CC=CCC1 (stereo unspecified) | inactive
19 | OCCSCSCCO | inactive
20 | CC1(C)COP(Oc2ccccc2)OC1 | inactive
21 | CC(C)CC#N | inactive
22 | CN1CCC(O)(c2ccc(F)cc2)C(C(=O)c2ccc(F)cc2)C1 (stereo unspecified) | inactive
23 | CC1COC2(c3ccccc3Cl)c3cc(Cl)ccc3NC(=O)CN12 (stereo unspecified) | inactive
24 | O=C1CN2CCOC2(c2ccccc2Cl)c2cc(Cl)ccc2N1 (stereo unspecified) | inactive
25 | [O]=[Cd] | inactive
26 | ClC(Cl)C(Cl)Cl | inactive
27 | CC(N)=S | inactive
28 | C#CCN1C(=O)COc2cc(F)c(N3C(=O)C4=C(CCCC4)C3=O)cc21 | inactive
29 | [As]#[In] | inactive
30 | CC(C)(C)NCC(O)c1cc(Cl)c(N)c(Cl)c1 (stereo unspecified) | inactive

Assay: qHTS RealTime-Glo MT Cell Viability Assay in HEK293 cells - 32 hour (AID 1224868); note: top concentration of the series differs between compounds
Details: RealTime-Glo luminescence; series mostly up to 76.8 µM
Summary of the method: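 Viability tracked continuously by luminescence as live cells reduce a prosubstrate for NanoLuc; HEK293 cells preincubated 5 h, compound-treated at 37 C, and read at 0, 8, 16, 24, 32 and 40 h.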

Row | Compound | Potency
31 | N#CCCC#N | inactive
32 | Nc1ccccc1Cl | inactive
33 | ClCCOCOCCCl | inactive
34 | CNC(=O)O/N=C(\C)SC | inactive
35 | CC1CN1P(=O)(N1CC1C)N1CC1C (stereo unspecified) | inactive
36 | BrCCCCCCBr | inactive
37 | COc1cccc(C(=O)NN(C(=O)c2cc(C)cc(C)c2)C(C)(C)C)c1C | inactive
38 | CNC(=O)Oc1ccccc1C1OCCO1 | inactive
39 | O=C1CN=C(c2ccccc2)c2cc([N+](=O)[O-])ccc2N1 | inactive
40 | O=C(NCO)NCO | inactive
41 | CC1CCC(=O)O1 (stereo unspecified) | inactive
42 | CCCCCCBr | inactive
43 | O=c1oc2ccccc2c(O)c1C1CCCc2ccccc21 (stereo unspecified) | inactive
44 | CCCCCCI | inactive
45 | OCCBr | inactive
46 | CCCCP(CCCC)CCCC | inactive
47 | CCNc1nc(NC(C)C)nc(OC)n1 | inactive
48 | CNC(=O)Oc1ccc(N(C)C)c(C)c1 | inactive

Row | Compound | Potency
49 | CC1(C)C(=O)NC(=O)NC1=O | inactive
50 | Clc1ccccc1N1CCNCC1 | inactive
51 | ClCC(Cl)(Cl)Cl | inactive
52 | c1ccc(N2CCNCC2)cc1 | inactive
53 | NC(=S)C(N)=S | inactive
54 | C=CC1CC=CCC1 (stereo unspecified) | inactive
55 | OCCSCSCCO | inactive
56 | CC1(C)COP(Oc2ccccc2)OC1 | inactive
57 | CC(C)CC#N | inactive
58 | CN1CCC(O)(c2ccc(F)cc2)C(C(=O)c2ccc(F)cc2)C1 (stereo unspecified) | inactive
59 | O=C1CN2CCOC2(c2ccccc2Cl)c2cc(Cl)ccc2N1 (stereo unspecified) | inactive
60 | ClC(Br)Br | inactive
61 | [O]=[Cd] | inactive
62 | ClC(Cl)C(Cl)Cl | inactive
63 | C[N+](=O)[O-] | inactive
64 | CC(N)=S | inactive
65 | C#CCN1C(=O)COc2cc(F)c(N3C(=O)C4=C(CCCC4)C3=O)cc21 | inactive
66 | CC(C)(C)NCC(O)c1cc(Cl)c(N)c(Cl)c1 (stereo unspecified) | inactive

Reference: PubChem BioAssay (Tox21)
